High-throughput results as filed in PubChem.
CBX7 AlphaScr – blocks human CBX7 binding to H3K27me3 peptide; O95931; AlphaScreen His6-CBX7 / biotin-H3K27me3 peptide binding; hits give low values; normalised signal (fraction of DMSO) (concentration not given with the values); 1.1% of 66,000 active; in the data active means normalised signal below about 0.5
Target sequence (O95931 whole entry, looked up): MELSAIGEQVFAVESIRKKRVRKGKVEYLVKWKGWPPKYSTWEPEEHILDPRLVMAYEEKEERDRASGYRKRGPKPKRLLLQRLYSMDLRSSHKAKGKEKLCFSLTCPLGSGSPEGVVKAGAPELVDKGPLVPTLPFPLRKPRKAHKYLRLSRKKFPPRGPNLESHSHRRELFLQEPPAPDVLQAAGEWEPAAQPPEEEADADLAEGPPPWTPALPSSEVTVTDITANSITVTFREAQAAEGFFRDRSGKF
Of the large screens only hits and unclear results are named; the others gave an inactive call; ! = not active in a repeat. The sample as a whole holds a higher share of hits than the screen did.

Cc1cccc2nc(-c3ccc(Cl)cc3)c(Nc3ccc4c(c3)OCO4)n12	none
COCc1cc(=O)[nH]c(Nc2nc(C)c3ccccc3n2)n1	none
CC1CCCCN1S(=O)(=O)c1ccc(C(=O)Nc2nnc(C3CC3)o2)cc1 (stereo not given)	CBX7 AlphaScr 0.000883
Cc1cccc2nc(-c3ccccn3)c(Nc3ccc4c(c3)OCCO4)n12	CBX7 AlphaScr 0
CC(C)(C)c1ccc(-c2nnc3sc(-c4ccccn4)nn23)cc1	CBX7 AlphaScr 0.11
CCOc1ccc2nc(N3CCCC(C(=O)NCCCN4CCN(C)CC4)C3)sc2c1 (stereo not given)	CBX7 AlphaScr 0.44
Cc1c(C(=O)NCCC(C)C)oc2ccc(S(=O)(=O)N3CCC4(CC3)OCCO4)cc12	none
COc1ccc(-c2csc(Nc3ccccc3OC)n2)cc1F	none
CN(C1CCCCC1)S(=O)(=O)c1ccc(C(=O)Nc2ccccc2-c2nc3ccccc3[nH]2)cc1	none
Cc1onc(-c2ccccc2Cl)c1C(=O)Nc1ccc(OC(F)(F)F)cc1	none
CCOc1ccccc1CNC(=O)c1cc(=O)[nH]c2ccc(S(=O)(=O)N3CCCCC3CC)cc12 (stereo not given)	none
Clc1ccc2nc(-c3cccs3)c(Nc3ccccc3)n2c1	none
Cc1nc2ccc(S(=O)(=O)N(C)CC(=O)Nc3cccc(Cl)c3)cc2s1	none
CC1CCC(NC(=O)Cn2nc(-c3ccccc3)c3cc(Cl)ccc32)CC1 (stereo not given)	none
O=C(O)C(NS(=O)(=O)c1cccc2cccnc12)c1ccccc1 (stereo not given)	none
O=C(c1ccccc1)N1CCn2c3c(c4cc(C5CCCCC5)ccc42)CCCC31 (stereo not given)	none
Cc1cccc(-c2noc(COc3cc(C)c(Br)c(C)c3)n2)c1	none
CCOC(=O)c1cnc2cc(C(F)(F)F)ccc2c1Nc1ccc2c(c1)OCO2	none
CCC(=O)Nc1nc(C)c(-c2csc(Nc3ccc(C(=O)O)cc3)n2)s1	CBX7 AlphaScr 0.0882!
Cc1ccc(OCCn2c(C3CC(=O)N(c4cc(C)ccc4C)C3)nc3ccccc32)cc1 (stereo not given)	CBX7 AlphaScr 0.49
O=C(Nc1cc(-c2nc3ccccc3s2)ccc1Cl)c1ncn[nH]1	none
Cc1cccc(NC(=O)CSc2nccn2-c2ccc(Cl)cc2)c1C	CBX7 AlphaScr 0.44
CCC(Cc1ccccc1)NC(=O)c1cc(C)nn1-c1ccccc1 (stereo not given)	none
O=C(CCCN1C(=O)c2cccnc2C1=O)Nc1ccc(F)c(F)c1	none
Cc1onc(-c2ccccc2Cl)c1C(=O)Nc1ccccc1C(=O)Nc1ccccc1	none
O=C(Nc1ccc(Cl)c(Cl)c1)Nc1cccc2cccnc12	none
CCOC(=O)c1cnc2c(OC)cccc2c1Nc1ccc(CC)cc1	none
O=C(NC(c1ccccc1)c1ccccc1)C1CCCN1S(=O)(=O)c1cccc2cccnc12 (stereo not given)	none
CC(=O)NCCNC(=O)CCc1nc2sc3c(c2c(=O)[nH]1)CCCC3	none
Cc1ccccc1NC(=O)c1cc2c(n(-c3ccc(Cl)cc3)c1=O)CC(C)(C)CC2=O	none
CCOC(=O)c1cnc2c(C(F)(F)F)cccc2c1N1CC2(C)CC1CC(C)(C)C2 (stereo not given)	none
O=C(Cn1ccc2ccccc2c1=O)NCC(=O)N1CCCc2ccccc21	none
COc1ccc(Cl)cc1S(=O)(=O)NCCc1c(C)[nH]c2ccc(Br)cc12	none
COc1ccc(Cl)cc1NC(=O)c1c(NCc2cccs2)sc2c1CCCC2	none
O=C(CCc1ccccc1)NC(c1ccc(Cl)cc1)c1ccc2cccnc2c1O (stereo not given)	none
CC(C)c1ccc(NC(=O)C2CCN(C(=O)c3cnn(-c4ccccc4)c3-n3cccc3)CC2)cc1	none
Cc1cccc2c1CC(C)(C)n1c(-c3ccc(Cl)cc3)nnc1-2	none
O=S(=O)(c1ccc(Cl)cc1)c1nc(-c2ccccc2F)oc1N1CCCCCC1	none
COc1cccc(NC2c3ccccc3C(=O)N2c2cccnc2)c1 (stereo not given)	none
CC1CN(S(=O)(=O)c2ccc(C(=O)Nc3nnc(C4CC4)o3)cc2)CC(C)O1 (stereo not given)	none
CCC(=O)Nc1nc(C)c(-c2csc(Nc3cccc(C(=O)O)c3)n2)s1	none
CC(C)n1cnc2cc(NCc3ccc(Br)cc3)ccc21	CBX7 AlphaScr 0.38
CCN(CCCNC(=O)Cn1nc(-c2ccc(Cl)cc2)ccc1=O)c1cccc(C)c1	none
Cc1ccc(NC(=O)Nc2ccc(Cl)cc2)nc1	none
Cc1ccc(S(=O)(=O)Nc2ccc3c(c2)ncn3C(C)(C)C)cc1	none
COC(=O)c1c[nH]n2c(NC3CCCC3)c(-c3ccc(F)cc3)nc12	CBX7 AlphaScr 0.28
COc1ccc2nc(NC(=O)Nc3cccs3)sc2c1	none
CCOC(=O)c1nnn(-c2nonc2N)c1CSc1cccc2cccnc12	none
O=C(CCn1nc(-c2ccc(Cl)cc2)ccc1=O)N1CCN(Cc2ccccc2)CC1	none
Cc1c(C(=O)Nc2ccccc2C(F)(F)F)sc2ncn(CC(=O)N3CCC(C)CC3)c(=O)c12	none
COc1ccc(OC)c(NS(=O)(=O)c2ccc(OC)c3ncccc23)c1	none
CCc1nnc(NC(=O)c2ccc(S(=O)(=O)N(C)C3CCCCC3)cc2)o1	CBX7 AlphaScr 0.0649
CCc1nnc(NC(=O)c2ccc(S(=O)(=O)N3CC(C)OC(C)C3)cc2)o1 (stereo not given)	none
CN(C)c1ccc(NC(=O)c2cc3c(n(-c4ccc(Cl)cc4)c2=O)CCCC3=O)cc1	none
Cc1ccc(OCCN2CCN(c3ccc(C)c(C)c3)CC2)cc1	CBX7 AlphaScr 0.4
c1ccc(-c2csc(Nc3ccc4c(c3)OCO4)n2)cc1	CBX7 AlphaScr 0.37!
O=C(Nc1ccc2c(c1)OCCO2)C(c1ccccc1)N(Cc1ccccc1)Cc1ccccc1 (stereo not given)	none
c1cnc2sc(N3CCN(C4CCCCC4)CC3)nc2c1	none
